The values below come from PubChem BioAssay (NCATS).

Assay [1] can be described thus: Primary qHTS for inhibitors of nuclear receptor binding SET domain protein 2 (NSD2) in an isogenic RCH-ACV NSD2 p.E1099K mutant (9B) (AID 1645876).
The nature of assay [2]: Primary qHTS for inhibitors of nuclear receptor binding SET domain protein 2 (NSD2) in an RCH-ACV wild type WT cells (2C) (AID 1645877). (In general: qHTS replaces the single test concentration by a dilution series.)

Results filed as inconclusive are left out. A call without a number means that no potency is given here. Values without a mark were called inactive. The source made the active and inactive calls. The call rests on the fitted dose curve; in most records, active means well fitted curve in the direction sought with a large enough effect; inconclusive means small, poorly fitted or top-dose-only effect, or another doubt; inactive means no such curve, though single readings can be large; an effect the other way counts as inactive or inconclusive.
Further: nearly all actives have a fitted effect of over 70% in size.
Potency means the concentration at half of the fitted maximal effect.

With `C=CC(C)(C)O[C@@H]1O[C@H](CO[C@@H]2OC[C@](O)(CO)[C@H]2O)[C@@H](O)[C@H](O)[C@H]1O`, the Potency result in assay [1] and in assay [2] was “inactive” throughout. With `Cn1c(=O)c2nc(/C=C/c3cccc(Cl)c3)n(C)c2n(C)c1=O`, the Potency entry in assay [1] and in assay [2] was “inactive” in each case. As for `COc1cc(/C=C/C(=O)O[C@H]2[C@H](O)[C@@H](CO)O[C@@]2(CO)O[C@H]2O[C@H](COC(=O)c3ccc(O)cc3)[C@@H](O)[C@H](O)[C@H]2O)cc(OC)c1OC`, the Potency result in assay [1] and in assay [2] was “inactive” throughout.

Regarding `CC1(C)CCCC2(C)C(CO)C3CCC2C31` (stereo not given), the Potency result in assay [1] and in assay [2] was “inactive” throughout. Consider `CC1(C)CC2C3=CCC4C5(C)CCC(OC6OC(CO)C(O)C(OC7OC(CO)C(O)C(OC8OC(CO)C(O)C(OC9OC(COC%10OC(CO)C(O)C(O)C%10O)C(O)C(O)C9O)C8O)C7O)C6O)C(C)(C)C5CCC4(C)C3(C)CCC2(C(=O)O)CC1O` (stereo not given), for which the outcome in assay [1] is “inactive [at 9.23 µM]”. Also, the activity change, negative = cell killing in assay [2] was 4.6% [at 9.23 µM]. With `CC1(C)CC[C@]2(C(=O)O[C@@H]3O[C@H](CO)[C@@H](O)[C@H](O)[C@H]3O)CC[C@]3(C)C(=CCC4[C@@]5(C)C[C@@H](O)[C@H](O)C(CO)(CO)C5CC[C@]43C)C2[C@@H]1O` (stereo not given in full), the Potency entry in assay [1] and in assay [2] was “inactive” in each case.

For the compound `C=CC(C)(O)CO[C@@H]1O[C@H](CO)[C@@H](O)[C@H](O)[C@H]1O` (stereo not given in full), the Potency result in assay [1] and in assay [2] was “inactive” in each case. Consider `NC(=O)c1ccc(OCC2NC(=O)C3CCCN3C2=O)cc1` (stereo not given), for which the Potency result in assay [1] and in assay [2] was “inactive” each time. With `CC(=O)[C@@H]1CC[C@]2(C(=O)O)CC[C@]3(C)C(CCC4[C@@]5(C)CC[C@H](O)C(C)(C)C5CC[C@]43C)C12` (stereo not given in full), the Potency in assay [1] is 7.96 µM (active). In addition, the Potency entry in assay [2] is “inactive”. Taken in the same sequence, the figures for `OCc1ccccc1O[C@@H]1O[C@H](CO)[C@@H](O)[C@H](O)[C@H]1O` were “inactive” and “inactive”. On to `COc1cc(C2OCC3C(c4ccc(OC5OC(CO)C(O)C(O)C5O)c(OC)c4)OCC23)ccc1O` (stereo not given), for which, in assay [2], the Potency entry is “inactive”. Regarding `CCCCS(=O)(=O)Nc1ncnc(OCCOc2ncc(Br)cn2)c1-c1ccc(Br)cc1`, the Potency result in assay [1] and in assay [2] was “inactive” in each case.

Regarding `CC(=O)OCC(=O)O[C@@H]1[C@H]2[C@@H](OC(=O)c3ccccc3)[C@@H](C)C[C@]2(O)[C@H](OC(C)=O)C2(C)[C@H]3CC(C)(C)C(=O)[C@@H]3CC1(OC(C)=O)[C@@H]2OC(C)=O` (stereo not given in full), the Potency entry in assay [1] and in assay [2] was “inactive” each time. On to `C=CC1C(O[C@@H]2O[C@H](CO)[C@@H](O)[C@H](O)[C@H]2O)OC=C(C(=O)OC)C1Cc1nccc2c1[nH]c1ccccc12` (stereo not given in full), for which the Potency entry in assay [1] and in assay [2] was “inactive” in each case. Turning to `COc1cc(/C=C/C(=O)OC2CC(OC(C)=O)C(OC(C)=O)C3C2CCC2C(=O)OC(c4ccoc4)CC23C)ccc1O[C@@H]1O[C@H](CO)[C@@H](O)[C@H](O)[C@H]1O` (stereo not given in full), in assay [2], the Potency entry is “inactive”. For the compound `C[C@@H]1O[C@@H](O[C@H]2[C@H](OC(C#N)c3ccc(O)cc3)O[C@H](CO)[C@@H](O)[C@@H]2O)[C@H](O)[C@H](O)[C@H]1O` (stereo not given in full), the Potency entry in assay [1] and in assay [2] was “inactive” each time. For `O=C(/C=C/c1ccc(O)c(O)c1)OCc1ccccc1O[C@@H]1O[C@H](CO)[C@@H](O)[C@H](O)[C@H]1O`, the Potency result in assay [1] and in assay [2] was “inactive” throughout. Regarding `CC1=C2C=C(CO)C(CO)CCC2(C)CCC1=O` (stereo not given), the Potency result in assay [1] and in assay [2] was “inactive” in each case.

For `COC1CC(OC2CCC3(C)C(=CCC4C3CCC3(C)C(C(C)O)CCC43O)C2)OC(C)C1OC1OC(C)C(OC2OC(COC3OC(COC4OC(CO)C(O)C(O)C4O)C(O)C(O)C3O)C(O)C(O)C2O)C(OC)C1O` (stereo not given), the outcome in assay [1] and in assay [2] was “inactive [at 9.23 µM]” in each case. Turning to `CCC(=O)O[C@]1(C(=O)CCl)[C@@H](C)C[C@H]2[C@@H]3C[C@H](F)C4=CC(=O)C=C[C@]4(C)[C@@]3(F)[C@@H](O)C[C@@]21C`, the Potency entry in assay [2] was “inactive”. Still for that read-out and setting: the entry for `COC1C2=C(COC2=O)C2(C)CCCC(C)(CO)C2C1OC(=O)c1ccccc1` (stereo not given) is “inactive”. On to `CC12CCC3C(C)(C)C(O)CCC3(C)C1Cc1c(oc(C(=O)O)cc1=O)O2` (stereo not given), for which the Potency entry in assay [1] and in assay [2] was “inactive” each time.

As for `C=C1CCC2C(C)(CO[C@@H]3O[C@H](CO)[C@@H](O)[C@H](O)[C@H]3O)C(O)CCC2(C)C1C(=O)CC1=CCOC1=O` (stereo not given in full), the Potency entry in assay [1] and in assay [2] was “inactive” each time. For `CCNC(=O)CCC/C=C\C[C@@H]1[C@@H](/C=C/C(O)CCc2ccccc2)[C@@H](O)C[C@@H]1O` (stereo not given in full), the Potency entry in assay [1] and in assay [2] was “inactive” in each case. In the case of `C[C@]1(OC(=O)/C=C/c2ccccc2)C[C@H](O)[C@]2(O)C=CO[C@@H](O[C@@H]3O[C@H](CO)[C@@H](O)[C@H](O)[C@H]3O)C12` (stereo not given in full), the Potency result in assay [1] and in assay [2] was “inactive” in each case. For the compound `NCCOCCOCCNC(=O)Cc1ccc(Nc2nc(NCc3ccc(F)cc3)nc(NCC3CCCCC3)n2)cc1`, the Potency in assay [2] was 16.3 µM (active). Regarding `Nc1c(Br)cc(Br)cc1CNC1CCC(O)CC1` (stereo not given), in assay [2], the Potency result was “inactive”. Turning to `C/C(=C\CCC(C)(O)c1ccc(C)cc1)C(=O)O` (stereo not given), the Potency entry in assay [1] and in assay [2] was “inactive” in each case.
